DT40 TDP1 CPT: DT40-hTDP1 cell growth loss with CPT; chicken DT40 Tdp1-/-;hTDP1 cells + 20 nM CPT, ATP luminescence, 48 h; Potency, µM (top dose mostly 46.2 µM), actives largely listed as inhibitors; 420,000 compounds, 12% hits; also: nearly all actives have a fitted effect of over 55% in size
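Cell growth measured by CellTiter-Glo luminescence after a minimum 48 h, 37 C compound exposure with 20 nM CPT in Tdp1-knockout DT40 cells stably expressing hTDP1, seeded 400/well; qHTS titration format.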
IL1B secr inh: inhibitors of inflammasome signaling (IL-1 beta secretion); activity change, % at 57.5 µM; THP-1 LPS/ATP IL-1B secretion, AlphaLISA, 16 h; hits give low values; AID 743279; 360,000 compounds, 4.7% hits; in the data active = activity change below about -50%; inconclusive = mostly about -30% to -49%
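Secreted IL-1B measured by AlphaLISA bead assay after 16 h compound exposure of THP-1 cells; compounds (final up to 57.5 uM) added 1 h before LPS (250 ng/mL) and ATP (1.25 mM) stimulation; lower signal means less secretion.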
TDP1 cell noCPT: qHTS for Inhibitors of human tyrosyl-DNA phosphodiesterase 1 (TDP1): qHTS in cells in absence of CPT | Potency, µM (highest dose often 46.2 µM), hits mostly inhibitors | DT40 Tdp1-/- hTDP1 cells, no CPT, ATP luminescence, 48 h | 420,000 compounds, 15% hits; also: nearly all actives have a fitted effect of over 55% in size
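Growth kinetics read by CellTiter-Glo luminescence after ≥48 hr at 37 °C. Cells: DT40 Tdp1-/- stably carrying human TDP1, 400 per well, compound exposure in the absence of CPT (DMSO vehicle).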
TGFb SMAD3 inh: blocks TGF-b signaling; HepG2 CAGA-GFP TGF-b/SMAD3 reporter, GFP fluorescence, 18 h; TGF-beta stimulated, 500 pg/mL final; Potency, µM (doses to about 46.1 µM), hits mostly inhibitors; 410,000 compounds, 1.2% hits; AID 588855; also: nearly all actives have a fitted effect of over 65% in size
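TGF-beta reporter screen: HEPG2 CAGA-GFP, 1% FBS, 500 pg/mL TGF-beta final, 18 h; per-cell GFP summed per well; curves fitted and categorized by class.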
HepG2 viability: counter-screen for TGF-b inhibitors: cytotoxicity in HepG2 cells; 410,000 compounds, 0.76% hits; Potency, µM (titrated, usually from 46.1 µM), most hits filed as cytotoxic; HepG2 CAGA-GFP viability, ATP luminescence, 18 h
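HepG2 CAGA-GFP cells (1000/well, DMEM with 1% FBS) received compound, then TGF-beta at 500 pg/mL final, and were incubated 18 hours at 37 degrees C. Viability was read by CellTiter-Glo luminescence. Media-only wells were set as complete cell-killing and DMSO as no toxicity.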
S-ASM inh: human S-ASM enzyme inhibition; P17405; placental ASM, HMU-PC fluorogenic substrate, 60 min; Potency, µM (series often up to 57.5 µM), usual class: inhibitors; 340,000 compounds, 0.006% hits
Target sequence (P17405 47-631 limits assumed): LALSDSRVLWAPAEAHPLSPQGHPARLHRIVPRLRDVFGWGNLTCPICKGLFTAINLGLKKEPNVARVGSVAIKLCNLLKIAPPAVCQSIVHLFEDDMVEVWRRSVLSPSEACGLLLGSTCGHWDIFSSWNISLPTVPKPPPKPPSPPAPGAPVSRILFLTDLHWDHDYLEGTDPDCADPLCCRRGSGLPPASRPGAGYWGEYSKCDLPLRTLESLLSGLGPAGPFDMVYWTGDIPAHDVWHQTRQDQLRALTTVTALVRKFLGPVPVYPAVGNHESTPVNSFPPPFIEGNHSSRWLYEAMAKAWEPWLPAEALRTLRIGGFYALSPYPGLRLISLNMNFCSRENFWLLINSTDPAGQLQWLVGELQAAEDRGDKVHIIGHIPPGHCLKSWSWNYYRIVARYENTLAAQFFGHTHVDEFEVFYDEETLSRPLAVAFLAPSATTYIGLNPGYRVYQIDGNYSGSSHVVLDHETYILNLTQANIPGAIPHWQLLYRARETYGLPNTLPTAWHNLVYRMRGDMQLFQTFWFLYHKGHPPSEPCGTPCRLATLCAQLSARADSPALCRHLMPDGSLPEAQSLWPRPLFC
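Fluorogenic HMU-PC substrate (9 uM final) is turned over by placental ASM in 60 min at 37 C after a 10 min compound preincubation. Reaction ended by alkaline stop (pH 10), with fluorescence read at 386/447 nm.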
Each line names hits and unclear results; the compound was inactive in the other large screens. An excerpt weighted towards active compounds, which were near 19% of everything screened. Unless noted, calls follow the shape of the dose curve; as a rule, active = well fitted curve in the direction sought with a large enough effect; inconclusive = small, poorly fitted or top-dose-only effect, or another doubt; inactive = no such curve, though single readings can be large; an effect the other way counts as inactive or inconclusive.

CCn1c(=O)cc(SCC(=O)N2CCOCC2)c2ccccc21	none
CC1C(=O)N(Cc2ccc([N+](=O)[O-])cc2)c2ccccc2N1C(=O)c1c(F)cccc1F (stereo unspecified)	DT40 TDP1 CPT inconclusive, IL1B secr inh inconclusive, TDP1 cell noCPT 16µM
O=C(N/N=C\C=C\c1ccc2c(c1)OCO2)C1COc2ccccc2O1 (stereo unspecified)	none
CCOc1cc(/C=C/C(=O)NCCc2ccc(S(N)(=O)=O)cc2)ccc1OCC(C)C	DT40 TDP1 CPT 13µM, TDP1 cell noCPT 8.2µM
COCCN1CCC(CNCc2cn[nH]c2-c2ccc(C)c(C)c2)C1 (stereo unspecified)	IL1B secr inh inconclusive
CCn1c(CNc2ccc(Cl)cc2)nnc1SCCN1CCCCC1	DT40 TDP1 CPT 21µM, TDP1 cell noCPT 18µM
CN1OC[C@@H]2CN(Cc3ccc(Cl)cc3)[C@H](c3ccc(N4CCCCC4)cc3)C[C@@H]21	DT40 TDP1 CPT inconclusive, TDP1 cell noCPT inconclusive, TGFb SMAD3 inh inconclusive (no result: S-ASM inh)
O=C1C=CC(=O)c2c(O)c(CO)c(CO)c(O)c21	DT40 TDP1 CPT 2.1µM, TDP1 cell noCPT 2.9µM, TGFb SMAD3 inh 11µM, HepG2 viability 10µM
CC(C)CN(CC(C)C)c1ccc(/C=C/c2ccnc3ccccc23)cc1	DT40 TDP1 CPT 13µM, TDP1 cell noCPT 18µM (no result: IL1B secr inh, S-ASM inh)
COc1cc(NC(=O)c2ccc(COc3ccccc3Br)o2)cc(OC)c1OC	DT40 TDP1 CPT inconclusive, TDP1 cell noCPT 23µM, S-ASM inh inconclusive
CCCN(CCC)CCCNC(=O)Cn1ncc2c3ccccc3n(Cc3ccc(F)cc3)c2c1=O	DT40 TDP1 CPT 18µM, TDP1 cell noCPT 21µM (no result: IL1B secr inh, S-ASM inh)
Cc1ccc(NC(=O)c2cc(-c3ccco3)nc3ccccc23)cc1S(=O)(=O)N1CCOCC1	DT40 TDP1 CPT inconclusive, TDP1 cell noCPT 29µM
CC1(c2ccc(OC(F)F)cc2)NC(=O)N(CC(=O)NCCC2=CCCCC2)C1=O (stereo unspecified)	none
O=C1CC(c2cccs2)c2cc3c(cc2N1)OCCO3 (stereo unspecified)	DT40 TDP1 CPT inconclusive, TDP1 cell noCPT 21µM
CCN1CCN(c2nc3c(S(=O)(=O)c4ccc(C)cc4)nnn3c3ccsc23)CC1	none (no result: IL1B secr inh, S-ASM inh)
c1ccc2c(CNCCN3CCOCC3)cccc2c1	none
CCOC(=O)c1ccc(OS(=O)(=O)c2ccccc2)c(OC)c1	DT40 TDP1 CPT 21µM, TDP1 cell noCPT inconclusive
COc1cc(OC)nc(C(NC(=O)C2CCN(Cc3ccc(Oc4ccccc4)cc3)CC2)c2ccccc2C)n1 (stereo unspecified)	DT40 TDP1 CPT inconclusive, IL1B secr inh -57.8, TDP1 cell noCPT inconclusive (no result: S-ASM inh)
COc1ccc(-c2c3c(=O)n(C)c(=O)n(C)c3c3c(-c4cccc(C)c4)nc4ccccc4n23)cc1	DT40 TDP1 CPT inconclusive, TDP1 cell noCPT 21µM, TGFb SMAD3 inh inconclusive (no result: IL1B secr inh, S-ASM inh)
COc1ccc(N2CCN(C(=O)c3cc4c(s3)CCCCC4)CC2)cc1	DT40 TDP1 CPT 21µM, TDP1 cell noCPT inconclusive, TGFb SMAD3 inh inconclusive
COc1ccc(N2CCN(S(=O)(=O)c3cnc[nH]3)CC2)cc1	none
Cc1nc(-c2ccccc2)sc1-c1ccc(SCC(=O)NCc2ccccc2)nn1	none (no result: IL1B secr inh, S-ASM inh)
COc1ccccc1OCc1ccc(C(=O)Nc2cc(OC)c(OC)c(OC)c2)o1	DT40 TDP1 CPT inconclusive, IL1B secr inh inconclusive, TDP1 cell noCPT inconclusive
Cc1ccc(-c2n[nH]c3c2C(c2ccc(C(C)(C)C)cc2)NC3=O)cc1 (stereo unspecified)	none (no result: IL1B secr inh, S-ASM inh)
CN(C)CCNC(=S)Nc1ccc(Cl)cc1	none
CC(C)N(Cc1ccccc1)C(=O)Cn1ncc2c3ccccc3n(Cc3ccccc3)c2c1=O	DT40 TDP1 CPT inconclusive, TDP1 cell noCPT 18µM (no result: IL1B secr inh, S-ASM inh)
N#C/C(=C/C1=C(N2CCOCC2)C(=C/c2ccccc2)/CC1)C(=O)Nc1ccccc1F	DT40 TDP1 CPT 13µM, TDP1 cell noCPT 16.4µM
O=C(Nc1cc(C(F)(F)F)ccc1N1CCOCC1)c1cccc(S(=O)(=O)N2CCOCC2)c1	TDP1 cell noCPT inconclusive (no result: S-ASM inh)
CC(c1ccco1)N(C(=O)c1cccs1)c1ccccn1 (stereo unspecified)	none
O=[N+]([O-])c1cc(Br)c(Nc2ccccc2)c([N+](=O)[O-])c1	DT40 TDP1 CPT 0.82µM, IL1B secr inh -98, TDP1 cell noCPT 0.92µM, TGFb SMAD3 inh 18µM
COc1ccc(S(=O)(=O)N2CC3CCCN3c3ccc(C(F)(F)F)cc32)cc1 (stereo unspecified)	DT40 TDP1 CPT 25.9µM, IL1B secr inh inconclusive, TDP1 cell noCPT inconclusive
CCOC(=O)c1csc(N/N=C2\CCCc3ccccc32)n1	DT40 TDP1 CPT inconclusive, TDP1 cell noCPT 16.4µM, TGFb SMAD3 inh inconclusive
COc1ccc(C(C)=O)cc1CC1(C)C(=O)Nc2ccc(OC(F)(F)F)cc21 (stereo unspecified)	DT40 TDP1 CPT inconclusive, TDP1 cell noCPT inconclusive (no result: S-ASM inh)
COc1ccccc1-n1cnnc1SCC(=O)NCC1CCCO1 (stereo unspecified)	none
O=C(COc1ccccc1-c1ccccc1)N/N=C/c1ccccn1	DT40 TDP1 CPT 23µM, TDP1 cell noCPT 23µM
CC1=C(C(=O)N2CCCCCC2)CC(CC(=O)NC2CCCCC2)C(=O)N1CCC1=CCCCC1 (stereo unspecified)	DT40 TDP1 CPT 13µM, TDP1 cell noCPT inconclusive (no result: TGFb SMAD3 inh, HepG2 viability, S-ASM inh)
COc1cccc(CN2CCC(C(=O)Nc3ccc(-c4cccc(C)c4)cc3)CC2)c1O	DT40 TDP1 CPT 16.4µM, TDP1 cell noCPT 16.4µM, TGFb SMAD3 inh inconclusive
COc1ccc(-c2cc(NC=O)c3ncc(-c4ccc(OC)c(OC)c4)n3c2)cc1OC	DT40 TDP1 CPT 5.2µM, IL1B secr inh -62, TDP1 cell noCPT 4.1µM (no result: S-ASM inh)
COc1cccc(-n2c(-c3ccco3)nc3c(cnn3-c3ccccc3C)c2=O)c1	DT40 TDP1 CPT 20.6µM, TDP1 cell noCPT 18.4µM, TGFb SMAD3 inh inconclusive (no result: IL1B secr inh, S-ASM inh)

High-throughput results as filed in PubChem BioAssay.
